Experimental findings from paper PMC5540273 (PLoS ONE, 2017) are described below.

One assay concerns T1, LKB1.
T1 construct: gene STK11

The next assay deals with T2, LOK.
T2 construct: gene STK10

For a further assay, the system named is T3, MEK1.
T3 construct: gene MAP2K1

In another assay the test system is T4, MEK2.
T4 construct: gene MAP2K2

The next assay relates to T5, MINK.
T5 construct: gene MINK1

SMILES strings stand for the structures.
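Also: kd values determined as follow-up on hits from a single-replicate KINOMEscan panel screen.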

Take `CCn1c(-c2nonc2N)nc2ccccc21` [SB-693162/GW549034]: the Kd in the assay on LATS2 was 1800 nM; in the assay with LRRK2 it was over 10 µM.
`Nc1ncnc2c1ncn2-c1cccc2ccccc12` [SKF-97184] displayed a Kd with LKB1 of over 10 µM.
In the case of `COc1cc2ncn(-c3cc(OCc4ccncc4Br)c(C(N)=O)s3)c2cc1OC` [GW854278], binding with LOK was put at a Kd of 500 nM.
On to `Cc1nnc(-c2ccc(C)c(-c3ccc(C(=O)O)cc3)c2)o1` [GW608005], for which, in the assay with LOK, the Kd is over 10000 nM.
Take `Cc1ccccc1COc1cc(-n2cnc3cc(Cl)ccc32)sc1C(N)=O` [GW813349]: in the assay with LRRK2, the Kd is over 10 µM.
In the assay with LYN, `Nc1n[nH]c2nnc(-c3ccccc3)c(-c3ccccc3)c12` [GW554060] showed a Kd of over 10 µM.
Take `CCS(=O)(=O)c1ccc(OC)c(Nc2ncc(-c3ccc(F)cc3)o2)c1.Cl` [GW591947]: in the assay on MAK, the Kd is over 10 µM.
For `Cc1nnc(-c2ccc3ncn(-c4ccc(S(C)=O)cc4)c3c2)o1` (stereo not shown), in the assay with MAP4K2, the Kd is over 10 µM.
As to `CN1C(=O)C(Nc2cc(Cl)c(O)c(Cl)c2)=C(c2ccc(Cl)cc2)C1=O` [SB-404321], the equilibrium dissociation constant (Kd) with MAPKAPK2 is over 10 µM.
In the assay with MAST1, `CN1C(=O)C(Nc2ccccc2)=C(c2ccccc2)C1=O` [SB-300079] returned a Kd of over 10 µM.
With `Cc1cccc(-c2nc(Nc3ccc4c(cnn4C)c3)c3ccccc3n2)n1` [GW876731], the Kd with MAST1 and in the assay on MKNK1 was over 10 µM in each case.
For `Cn1c(=O)c(F)c(Nc2ccc(I)cc2F)c2c(=O)n(OC[C@H](O)CO)cnc21`, the Kd with MEK1 came to 34 nM; with MEK2 it was 200 nM.
In the case of `COc1cc2nccc(Nc3cccc(Oc4ccccc4)c3)c2cc1OC.Cl` [GW284543], the Kd in the assay with MEK1 is 100 nM; with MEK2, 270 nM.
`O=C(Nc1ccc2c(c1)OCO2)NC1CCN(c2ccnc(NCc3ccc(F)cc3)n2)CC1` [GSK1379859]: in the assay on MELK, the dissociation constant Kd was over 10 µM.
Consider `Nc1nc(-c2ccccc2F)c(-c2ccnc3ccccc23)s1` [GW560459], for which the Kd in the assay on MINK was found to be 1700 nM.
The compound `COc1ccc(CNC(=O)NC2CCN(c3ccnc(Nc4ccc(F)cc4)n3)C2)cc1` (stereo not shown) [GSK1379706] returned a Kd with MINK of over 10000 nM.
In the assay on MKNK2, `Nc1n[nH]c2ncc(-c3ccccc3)cc12` [SB-517081] registered a Kd of 260 nM.
Turning to `O=C(Nc1n[nH]c2nc(-c3ccccc3)c(Br)cc12)C1CC1` [SB-708998], in the assay with MST1R, the Kd is over 10 µM.
In the assay with MTOR, `COc1ccc(-c2cc3c(C)nc(N)nc3n([C@H]3CC[C@H](O)CC3)c2=O)cn1` came in with a Kd of 4.8 nM.
`COc1ccc(-c2cc3c(C)nc(N)nc3n([C@H]3CC[C@H](OCCO)CC3)c2=O)cn1` gave a Kd in the assay with MTOR of 3.3 nM.
For the compound `COc1cc2ncn(-c3cc(OCc4ccncc4)c(C(N)=O)s3)c2cc1OC` [GSK336313], in the assay on MUSK, the Kd is over 10 µM.

The term Kd denotes the free concentration of one partner at which half of the binding sites on the other are occupied at equilibrium, for simple one-to-one binding. A high value points to a looser complex.
